Records with an inconclusive call do not appear. Calls of active or inactive are those of the source. The calls were made as follows: active = hit-call score of the fitted dose curve at least 0.9, where 1 is the maximum; inconclusive = response in the unintended direction; inactive = score below 0.9.

The test can be described thus: TOX21_p53_BLA_p4_viability: Viability Assessment in the Tox21 HCT-116 p53 Agonism Beta-lactamase Assay, Phase 4 (AID 2283597).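 Also: hits lower the luminescence signal meaning cytotoxicity.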 Summed up: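 Cytotoxicity was inferred from loss of CellTiter-Glo luminescence. HCT116 cells had been dosed with compounds after 5 h plating, incubated 16 h at 37C and 5% CO2, and exposed to the CCF4-AM substrate for 2 h.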
Consider `CCCCNC(=O)NCCCC`, for which the call was inactive.

Regarding `CN(C)C(=O)Oc1ccc[n+](C)c1`, the compound was classed as inactive.

Consider `CN[C@@H]1[C@@H](O)[C@@H](O[C@@H]2[C@@H](O)[C@H](O[C@H]3O[C@H](CN)[C@@H](O)[C@H](O)[C@H]3O)[C@@H](N)C[C@H]2NC(=O)C(O)CN)OC[C@]1(C)O` (some centres undefined), for which the outcome was inactive.

For `O[C@@H]1CO[C@H]2[C@@H]1OC[C@@H]2O`, the compound was called inactive.

`O=C(O)c1ccc(NC(=O)[C@H](Cc2ccc(O)cc2)NC(=O)c2ccccc2)cc1`: the call was inactive.

`Cc1ccc(N)nc1`: the compound was called inactive.

On to `CCOC(=O)[C@H](CCc1ccccc1)N[C@@H](C)C(=O)N1Cc2cc(OC)c(OC)cc2C[C@H]1C(=O)O`, for which the call was inactive.

In the case of `N[C@@H](CSCCCO)C(=O)O`, the outcome was inactive.

As to `COc1cc2c(cc1OC)C(C(C(=O)N(CCc1ccc(OC)c(OC)c1OC)CCc1ccc(OC)c(OC)c1OC)c1ccccc1)=NCC2` (centres undefined), the outcome was inactive.

With `Cc1cc([N+](=O)[O-])ccc1N`, the result was inactive.

On to `CCCCOc1ccc(OCCCN2CCOCC2)cc1`, for which the outcome was inactive.

With `CC1(C)OC[C@@H](COC(=O)CCc2ccc(OC[C@@H](O)CNCCNC(=O)N3CCOCC3)cc2)O1`, the result was inactive.

Regarding `N[C@H]1CN(c2c(F)cc3c(=O)c(C(=O)O)cn(C4C[C@H]4F)c3c2Cl)CC12CC2` (some centres undefined), the call was inactive.

As a reminder, the AC50 is the midpoint of the concentration-response curve, whichever way the signal moves. On to `C=C1C(=O)O[C@H]2[C@H]1CC/C(C)=C/CC[C@@]1(C)O[C@@H]21`, for which the AC50 was 36.9 µM (active).

Regarding `O=C(Cn1c(=O)sc2ccc(Cl)cc21)N1CCN(CCO)CC1`, the compound was called inactive.

For `O=C(O)c1cc(C(=O)O)cc(C(=O)O)c1`, the call was inactive.

For `CC1CCCCN1CCCOC(=O)c1ccccc1` (centres undefined), the compound was classed as inactive.

In the case of `NCc1ccc(S(N)(=O)=O)cc1`, the call was inactive.

Regarding `COc1cc(Cl)ccc1Cl`, the call was inactive.
